Calls of active or inactive are those of the source. No stated cut-off is given here; in the data, active means inhibition above about 50%; inactive means the rest.
The compounds below were run against Vascular endothelial growth factor receptor 2 (Homo sapiens) (UniProt P35968) (assay: Biochemical primary assay, inhibitors of H. sapiens VEGFR2, LANCE Ultra time-resolved FRET readout, NPC library (AID 1117353)). Details: LANCE Ultra TR-FRET kinase assay; at 20 µM (top of the series).
Chain of Vascular endothelial growth factor receptor 2 (Homo sapiens) (P35968 whole entry, looked up): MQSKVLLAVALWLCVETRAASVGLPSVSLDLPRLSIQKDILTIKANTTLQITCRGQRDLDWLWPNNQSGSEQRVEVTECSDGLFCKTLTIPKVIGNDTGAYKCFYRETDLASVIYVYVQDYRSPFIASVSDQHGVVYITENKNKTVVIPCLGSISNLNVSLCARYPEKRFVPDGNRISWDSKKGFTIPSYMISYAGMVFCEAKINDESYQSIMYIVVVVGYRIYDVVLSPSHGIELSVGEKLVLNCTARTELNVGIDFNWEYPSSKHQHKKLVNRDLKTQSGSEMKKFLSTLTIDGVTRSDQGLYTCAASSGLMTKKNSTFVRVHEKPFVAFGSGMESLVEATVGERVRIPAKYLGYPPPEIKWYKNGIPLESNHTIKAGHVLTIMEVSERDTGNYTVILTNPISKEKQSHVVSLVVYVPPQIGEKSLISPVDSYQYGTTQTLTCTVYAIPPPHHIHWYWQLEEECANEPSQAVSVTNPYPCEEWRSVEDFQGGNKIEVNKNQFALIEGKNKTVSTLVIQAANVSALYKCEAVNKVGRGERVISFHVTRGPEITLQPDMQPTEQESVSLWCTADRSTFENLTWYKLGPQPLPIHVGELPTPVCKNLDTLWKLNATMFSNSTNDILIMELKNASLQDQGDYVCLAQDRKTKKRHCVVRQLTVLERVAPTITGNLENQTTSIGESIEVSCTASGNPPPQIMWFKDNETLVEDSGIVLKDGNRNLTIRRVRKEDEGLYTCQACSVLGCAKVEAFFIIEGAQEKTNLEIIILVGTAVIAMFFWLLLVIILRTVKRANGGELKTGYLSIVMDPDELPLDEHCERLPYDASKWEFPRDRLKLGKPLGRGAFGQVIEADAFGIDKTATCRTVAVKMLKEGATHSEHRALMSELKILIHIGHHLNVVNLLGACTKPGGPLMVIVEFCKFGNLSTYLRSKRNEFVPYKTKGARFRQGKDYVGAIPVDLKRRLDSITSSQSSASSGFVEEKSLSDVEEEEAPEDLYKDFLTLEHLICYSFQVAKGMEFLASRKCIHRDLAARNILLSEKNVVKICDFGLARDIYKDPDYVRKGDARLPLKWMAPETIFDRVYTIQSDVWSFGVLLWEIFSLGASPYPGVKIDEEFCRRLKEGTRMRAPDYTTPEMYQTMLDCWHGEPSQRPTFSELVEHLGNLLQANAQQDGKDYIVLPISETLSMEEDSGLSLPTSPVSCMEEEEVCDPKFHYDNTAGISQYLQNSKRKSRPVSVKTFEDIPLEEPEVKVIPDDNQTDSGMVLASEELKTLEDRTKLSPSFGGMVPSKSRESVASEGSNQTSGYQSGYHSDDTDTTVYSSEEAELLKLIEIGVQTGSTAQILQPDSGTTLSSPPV
With COc1cc(-c2ccc(=O)[nH]n2)ccc1OC(F)F the inhibition was -22.3% (inactive). In the case of CCCSc1ccc2nc(NC(=O)OC)[nH]c2c1, the inhibition is reported as -6.58% (inactive). For COC(=O)Nc1nc2ccc(C(=O)c3ccccc3)cc2[nH]1, the inhibition was 74.1% (active). With COc1ccc(-c2nc3ccc(C4=NNC(=O)CC4C)cc3[nH]2)cc1 (stereo not drawn) the inhibition was -36.5% (inactive). In the case of COc1ccc2cc1Oc1ccc(cc1)C[C@H]1c3c(cc4c(c3Oc3cc5c(cc3OC)CCN(C)[C@@H]5C2)OCO4)CCN1C, the inhibition is reported as 30.3% (inactive). With COC(=O)Nc1nc2ccc(C(=O)C3CC3)cc2[nH]1 the inhibition was 69.1% (active). COC(=O)Nc1nc2ccc(S(=O)c3ccccc3)cc2[nH]1 (stereo not drawn) was tested, and the inhibition was 8.1% (inactive). In the case of CSc1ccc2c(c1)C(N1CCN(C)CC1)Cc1ccccc1S2 (stereo not drawn), the inhibition is reported as -11.8% (inactive). CC(C)(C)C1CCC(CC2=C(O)c3ccccc3C(=O)C2=O)CC1 (stereo not drawn) was tested, and the inhibition was -21.1% (inactive). In the case of O=c1[nH]c(=O)n([C@H]2C[C@H](O)[C@@H](CO)O2)cc1F, the inhibition is reported as -21.7% (inactive). O=C(CCCCCCC(=O)Nc1ccccc1)NO was tested, and the inhibition was -32.6% (inactive). With Cc1ccc2nc(N)[nH]c(=O)c2c1Sc1ccncc1 the inhibition was -56.2% (inactive). With Cc1cc(C2CCCCC2)n(O)c(=O)c1 the inhibition was 4.72% (inactive). CC(=O)Oc1ccc(C2(c3ccc(OC(C)=O)cc3)Oc3ccccc3NC2=O)cc1 was tested, and the inhibition was -14.8% (inactive). For CCCCCCNC(=O)n1cc(F)c(=O)[nH]c1=O, the inhibition was -15.1% (inactive). In the case of Cc1nc(N)nc(N)c1-c1ccc(Cl)c(Cl)c1, the inhibition is reported as -0.1% (inactive). CC[C@]1(O)C[C@@H]2CN(CCc3c([nH]c4ccccc34)[C@@](C(=O)OC)(c3cc4c(cc3OC)N(C)[C@H]3[C@@](O)(C(=O)OC)[C@H](OC(C)=O)[C@]5(CC)C=CCN6CC[C@]43[C@@H]65)C2)C1 was tested, and the inhibition was -21.1% (inactive). With CCCCCCCCCCCCCCCCCCNC(=O)OC1CCN(C(=O)OC[C@H](COC(=O)N(Cc2cccc[n+]2CC)C(=O)c2ccccc2OC)OC)CC1 the inhibition was -459% (inactive). CC(C)C[C@H](NC(=O)[C@H](Cc1ccccc1)NC(=O)c1cnccn1)B(O)O was tested, and the inhibition was 19% (inactive). For COc1c(C)c2c(c(O)c1C/C=C(\C)CCC(=O)OCCN1CCOCC1)C(=O)OC2, the inhibition was -1.65% (inactive). With CNC(=O)c1ccccc1Sc1ccc2c(/C=C/c3ccccn3)n[nH]c2c1 the inhibition was 100% (active). In the case of Oc1c(Cl)cc(Cl)c2cccnc12, the inhibition is reported as -23.4% (inactive). In the case of COc1cc2nc(N3CCN(C(=O)c4ccco4)CC3)nc(N)c2cc1OC, the inhibition is reported as -41.4% (inactive). In the case of CCCOc1ccc2nc(NC(=O)OC)[nH]c2c1, the inhibition is reported as 10.2% (inactive). With C[C@@]12C(=O)OC(=O)[C@]1(C)C1CCC2O1 the inhibition was -15.1% (inactive). With CC[C@]1(O)C[C@H]2CN(CCc3c([nH]c4ccccc34)[C@@](C(=O)OC)(c3cc4c(cc3OC)N(C=O)[C@H]3[C@@](O)(C(=O)OC)[C@H](OC(C)=O)[C@]5(CC)C=CCN6CC[C@]43[C@@H]65)C2)C1 the inhibition was -11.3% (inactive). CCCCCCCCCCCCCCCC[n+]1ccccc1 was tested, and the inhibition was -114% (inactive). In the case of Oc1c(Cl)cc(Cl)cc1Sc1cc(Cl)cc(Cl)c1O, the inhibition is reported as 60.4% (active). In the case of CCC(C)n1ncn(-c2ccc(N3CCN(c4ccc(OC[C@H]5CO[C@](Cn6cncn6)(c6ccc(Cl)cc6Cl)O5)cc4)CC3)cc2)c1=O (stereo partly drawn), the inhibition is reported as 22.4% (inactive). In the case of COCc1c(C(C)C)nc(C(C)C)c(/C=C/[C@@H](O)C[C@@H](O)CC(=O)O)c1-c1ccc(F)cc1, the inhibition is reported as 31.8% (inactive). O=C1c2c(O)ccc(O)c2C(=O)c2c(NCCNCCO)ccc(NCCNCCO)c21 was tested, and the inhibition was -38% (inactive). In the case of COC(=O)c1nc(Cl)c(Cl)nc1N, the inhibition is reported as 6.09% (inactive). With CC[C@@]1(O)C(=O)OCc2c1cc1n(c2=O)Cc2c-1nc1ccccc1c2/C=N/OC(C)(C)C the inhibition was 18.1% (inactive). In the case of Cc1cc(C)c(/C=C2\C(=O)Nc3ccccc32)[nH]1, the inhibition is reported as 98.7% (active). In the case of C[n+]1c2cc(N)ccc2cc2ccc(N)cc21 (tested in a mixture with another compound), the inhibition is reported as -22% (inactive). Cc1cc2c(C(C)C)c(O)c(O)c(C=O)c2c(O)c1-c1c(C)cc2c(C(C)C)c(O)c(O)c(C=O)c2c1O was tested, and the inhibition was -2.11% (inactive). With Cc1cc(=O)c2c(O)c3c(O)cc(=O)c4c3c3c(cc(O)c1c23)C(C)(C)C=4O the inhibition was 22.3% (inactive). For O=C(NOCC1CC1)c1ccc(F)c(F)c1Nc1ccc(I)cc1Cl, the inhibition was 12.4% (inactive).
